# From PubChem BioAssay (NCI)
# About 83,000 compounds went through this panel and 20% of them were active in at least one assay; those are over-represented in the sample as a whole.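 In brief: 96-well plates, 48 h treatment, single concentration, percent growth endpoint.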 A number with no mark means an inactive call. The source made the active and inactive calls. Rule for the calls: active = growth percent below 10; inactive = the rest.
# Tests used:
# Experiment in all cases: NCI-60 one-dose screen, 48 h (100 = growth as untreated, 0 = no growth, -100 = all killed)
# Details in all cases: 10 µM unless noted
# [1] = system: DU-145 prostate
# [2] = system: K-562 leukemia
# [3] = system: MALME-3M melanoma
# [4] = system: MDA-MB-231 breast
# [5] = system: RXF 393 renal
# [6] = system: SF-268 CNS
# [7] = system: SF-295 CNS
# [8] = system: SF-539 CNS
# [9] = system: UACC-257 melanoma
# [10] = system: M14 melanoma
# [11] = system: HCT-15 colon
# [12] = system: HT29 colon
# [13] = system: SNB-75 CNS
# [14] = system: SNB-19 CNS
# [15] = system: U251 CNS
# [16] = system: PC-3 prostate
# [17] = system: SK-MEL-5 melanoma
# [18] = system: UACC-62 melanoma
# [19] = system: LOX IMVI melanoma
# [20] = system: SK-MEL-28 melanoma
Compound,growth [1],growth [2],growth [3],growth [4],growth [5],growth [6],growth [7],growth [8],growth [9],growth [10],growth [11],growth [12],growth [13],growth [14],growth [15],growth [16],growth [17],growth [18],growth [19],growth [20]
C#CCOc1ccccc1C(OC(=O)c1ccccc1)C(=O)NC(C)(C)C(C)(C)C (stereo not given),108%,78.3%,76.4%,80.8%,74.6%,93.5%,70.3%,102%,81.6%,89.4%,78.3%,74.6%,71.4%,95.1%,87.1%,60.7%,80.8%,66.9%,91.6%,101%
Cc1ccc([C@H]2c3[nH]c4ccccc4c3C[C@H]3C(=O)N(CCCCCCC(=O)NO)CC(=O)N23)s1,71.5%,35.8%,22.9%,72.2%,59.7%,88.5%,78.1%,58%,53.5%,63.5%,93.6%,56%,35.8%,62.7%,65%,61.9%,40.5%,33.3%,-93.2% (active),48.3%
COc1cc(C(=O)c2cc(C(C)=O)c3ccc(C)cn23)cc(OC)c1OC,66.9%,19.2%,43.9%,55.2%,58.6%,61.3%,7.71% (active),34.7%,76.7%,16.1%,18.9%,15.6%,6.02% (active),40%,34%,55.6%,36.7%,17.2%,34.5%,58.1%
CCOC(=O)c1cccc(NC2=C(Cl)C(=O)c3nc(C)ccc3C2=O)c1,108%,15.6%,96.3%,89.8%,97.8%,96.2%,113%,104%,82%,96.4%,72.2%,116%,108%,90.8%,103%,82%,98.2%,95.8%,65.1%,103%
Cc1ccccc1NC(=O)Nc1nc2ccc([N+](=O)[O-])cc2s1,20.3%,5.43% (active),-6.54% (active),17.6%,12.1%,18.6%,6.9% (active),13.6%,-1.96% (active),19.9%,12.1%,5.11% (active),6.72% (active),14.1%,3.34% (active),2.79% (active),-47.2% (active),11.6%,12.1%,16.6%
N#Cc1c(-c2cccs2)c(C#N)c(=O)n(Cc2nc3ccccc3[nH]2)c1N,111%,101%,107%,82.4%,94.4%,104%,107%,97.7%,110%,98.4%,98.2%,-93% (active),78.7%,101%,94.2%,97.4%,95.1%,90.5%,100%,110%
Cc1ccc2c(n1)C(=O)C(Cl)=C(Nc1ccccc1C(=O)OC(C)(C)C)C2=O,-56.2% (active),-15.7% (active),-45.9% (active),55.5%,-81.7% (active),79.6%,91.8%,83.1%,-63.5% (active),-10.6% (active),-66.2% (active),26.2%,98.6%,80.4%,71.5%,67.1%,45.3%,79%,-72.5% (active),34.6%
Cn1c(SCC(=O)c2ccco2)nc2ccccc2c1=O,106%,92%,98.3%,93.8%,124%,102%,104%,96.6%,99.7%,97.2%,84.9%,118%,86.2%,102%,105%,93.6%,98.1%,87%,95.2%,108%
CCCCCN1C(=O)/C(=c2\sc3n(c2=O)C2C(NN=3)N(CC)C(=O)N2CC)c2cccc(C)c21 (stereo not given),76.6%,16.2%,51.6%,62.4%,15.1%,56.9%,45%,23.8%,79.8%,51.4%,19.9%,37.9%,20.5%,53.1%,61%,40%,45.5%,35.4%,37.9%,62.4%
C=C(C)[C@@H]1CC[C@]2(COCCCNCCCN)CC[C@]3(C)[C@H](CC[C@@H]4[C@@]5(C)CC[C@H](O)C(C)(C)[C@@H]5CC[C@]43C)[C@@H]12,-80.8% (active),-9.9% (active),-83.8% (active),-86.3% (active),-90.9% (active),-57.9% (active),-85.2% (active),-96.2% (active),-0.281% (active),-90.3% (active),-78% (active),-62.6% (active),-86.6% (active),-91% (active),-73.4% (active),-74.4% (active),-63.5% (active),-89.6% (active),-80.7% (active),-92.8% (active)
O=c1c2cc(-c3ccc(F)cc3F)ccc2n(O)c(=O)n1-c1cccc(C(F)(F)F)c1,25.5%,3.41% (active),-12.2% (active),-10.3% (active),3.38% (active),17.4%,-11.2% (active),21.1%,-8.3% (active),17.6%,10.5%,62.9%,-19.4% (active),10.5%,5.79% (active),-0.871% (active),-59.7% (active),-0.381% (active),12.5%,27.2%
COc1cc2cc(Oc3ccc(NC(=O)c4cc(C(F)(F)F)cc(C(F)(F)F)c4)cc3)c(C)nc2cc1OCCN1CCOCC1,87.1%,26.5%,69.7%,75.7%,1.66% (active),72.6%,29.7%,59.4%,57.3%,60.5%,47.1%,63.8%,47.7%,87.6%,55%,41.7%,14.6%,59.3%,69.6%,70.8%
CSc1ccc(/C(=N/N=C(N)N)c2ccc(Cl)cc2)cc1,9.65% (active),1.76% (active),22.5%,7.57% (active),16.5%,19.3%,8.73% (active),-10.3% (active),57.8%,-90.9% (active),3.54% (active),-30.1% (active),1.16% (active),19.6%,-13.5% (active),8.76% (active),-0.967% (active),7.53% (active),-42.5% (active),48.8%
Cc1ncn(-c2ccc(/C=N/Nc3ccnc4cc(Cl)ccc34)cc2)c1C,8.97% (active),0.733% (active),-88.7% (active),-16.8% (active),-43.7% (active),21.5%,-72.5% (active),-60.7% (active),-67.2% (active),-88.5% (active),-59.4% (active),-77.5% (active),-24.2% (active),42.3%,-81.7% (active),-21.3% (active),-19.7% (active),-74.4% (active),-88.9% (active),-79.3% (active)
Cc1ccc(C)c(NC2=C(Cl)C(=O)c3nc(C)ccc3C2=O)c1,-76.4% (active),1.06% (active),-52.4% (active),-14.5% (active),-43.5% (active),-1.66% (active),-24.1% (active),-95.1% (active),-87.7% (active),-55.8% (active),-60.9% (active),86.4%,63.2%,17.1%,1.85% (active),9.58% (active),-96.8% (active),-35.2% (active),-69.5% (active),-11.6% (active)
C/C(=N/N)c1nnn(-c2ccc(Br)cc2)c1C,108%,91.2%,102%,101%,103%,97.8%,94.2%,93.1%,105%,105%,103%,106%,98.1%,97.9%,98.6%,95.8%,99.6%,98.1%,86.2%,99.2%
